Test results published in the emibetuzumab library of Makowski et al. (2022).
The list shows a part of the results. The hit rate among all sequences tested is not known here.

B1: VH:VL chains; a variant is named by its letters at X, in order (parent)
chain 1: QVQLVQSGAEVKKPGASVKVSCKASGYTFTDYXMHWVRQAPGQGLEWMGXVNPNXXXTTYNQKFEGRVTMTTDTSTSTAYMELRSLRSDDTAVYYCARXNXLDXWGQGTTVTVSS
chain 2: DIQMTQSPSSLSASVGDRVTITCSVSSSVSSIYLHWYQQKPGKAPKLLIYSTSNLASGVPSRFSGSGSGTDFTLTISSLQPEDFATYYCQVYSGYPLTFGGGTKVEIK

Variants of: B1
Assay: yeast display scFab, FACS + sequencing
Details: with MET
How it was run: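 For FACS, yeast displaying a heavy-chain CDR mutant scFab library were labelled with 1 nM HGFR-Fc and anti-Myc (PBSB, 1% milk, 3 h, room temperature), and the top 50% antigen-positive cells were gated. Input and round-3 sorted populations were deep sequenced in two replicates. The binding call was positive for sequences occurring in both antigen-positive samples and negative for sequences occurring only in input.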

Row | Variant | antigen binding call
1 | DEGGTSLD | no binding
2 | YKGKGDAD | no binding
3 | YKAKGAAD | binds
4 | YKARGAAD | binds
5 | VTAGDAGD | no binding
6 | VEAGDAGD | no binding
7 | YKAGDAGD | binds
8 | YKAKGAGD | binds
9 | YKAEDVGD | no binding
10 | FAEGDDVV | no binding
11 | FRKRGSAV | binds
12 | ARAAGDWV | no binding
13 | FTTGGSAV chain 1 M48I | no binding
14 | ARAGGSVV | binds
15 | AEAGDAVV | no binding
16 | FRGRGSLV | binds
17 | ARARGSWV | binds
18 | ARAKTSWV | no binding
19 | AEERDSVV | no binding
20 | FRKAAVAV | no binding
21 | SEARSYLV | no binding
22 | SEARSDVD | no binding

Row | Variant | antigen binding call
23 | FRARGSWV | binds
24 | FRGRDVAV | no binding
25 | FRGRGSWV | binds
26 | FRGRGSAV | binds
27 | FRGRGSVV | binds
28 | FTKAASWV | no binding
29 | DAGTGAGD | no binding
30 | SETTDDAV | no binding
31 | SEARSSLV | no binding
32 | YAEESSSA | no binding
33 | FARGGYVA | no binding
34 | DRREDSSA | no binding
35 | YRRGDSSA | binds
36 | YRRGSSSA | binds
37 | YRRKGSSA | binds
38 | FRRGGASA | binds
39 | DRRGDSSA | no binding
40 | VAAKSAAA chain 1 R38K | no binding
41 | ATGGDDWF | no binding
42 | VEGGGDWS | no binding
43 | SEARNAGD | no binding
44 | VKGRADWA | no binding

Row | Variant | antigen binding call
45 | VTGGSDVY | no binding
46 | FEETDASA | no binding
47 | FRGKDASA | binds
48 | YRRGGASA | binds
49 | DARGGSSA | no binding
50 | FAGGGDGA | no binding
51 | FATEGASA | binds
52 | FAEGDDSA | no binding
53 | YRRGGSSA | binds
54 | FRGRDFSA | no binding
55 | STGGDDVY | no binding
56 | VAGTGDWD | no binding
57 | DTGKDAGD | no binding
58 | SETGGDVA | no binding
59 | SEARSAVS | no binding
60 | SEEASSSA | no binding
61 | YTGTSSSA | no binding
62 | DRGRDSSA | no binding
63 | YRRRDSSA | binds
64 | YRRGGSVA | binds
65 | VTGGDDVY | no binding
66 | YTGGDDVV | no binding

Row | Variant | antigen binding call
67 | YEGGGSSA | no binding
68 | FRGRGSSA | binds
69 | FKGEGSSA | no binding
70 | FRGGGSSA | binds
71 | DTGRADWA | no binding
72 | DTREGDVD | no binding
73 | DGRGDALS | no binding
74 | YKRGDSSS | binds
75 | YKRGDDSS | no binding
76 | YKRGDASS | binds
77 | VGTKGDAA | no binding
78 | DEGGGSSA | no binding
79 | FRGGGSWA | binds
80 | FRGGGSAA | binds
81 | FRGGGAVA | binds
82 | DATGGAVA | no binding
83 | FRGTGSWA | no binding
84 | FRGRDDWA | no binding
85 | FRTGGAVA | binds
86 | STGTSDVF | no binding
87 | DAKEGDGV | no binding
88 | FRGGSSAA | binds

Row | Variant | antigen binding call
89 | DRGGSSAA | no binding
90 | FRTRDSAA | binds
91 | FAEGASSS | no binding
92 | FRTRDSSS | binds
93 | AARADSLS | no binding
94 | FRGRDAVD | binds
95 | DRGRDDVF | no binding
96 | FRGRDDVF | no binding
97 | FRGRAAVD | binds
98 | FRGRDAVF | binds
99 | FRGRDFAD | no binding
100 | FRGRDYGD | no binding
101 | FRGRDYGF | no binding
102 | FRGRDSSF | binds
103 | SAEKDDGS | no binding
104 | DARGGAGA | no binding
105 | VGEKGDGV | no binding
106 | SEKEGDAA | no binding
